We go through eight compounds from PubChem BioAssay (Tox21).

Test [1] is described as follows: Nuclear factor erythroid 2-related factor 2/antioxidant responsive element (Nrf2/ARE) small molecule agonists: qHTS cell viability counter screen in human keratinocytes (AID 1919968; active = well fitted cell-killing curve with a large enough effect in the repeat runs; note: nearly all actives have a fitted effect of over 55% in size). A digest of the protocol:
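Fluorescence read-out from CellTiter-Fluor after 1 h at 37 C. Wells held HaCaT-derived ARE-luciferase reporter cells (1,500/well) treated 23 h with DMSO-dissolved compounds. Run in the same wells as the luciferase agonist read.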

The nature of test [2]: Nuclear factor erythroid 2-related factor 2/antioxidant responsive element (Nrf2/ARE) small molecule agonists: luciferase reporter gene qHTS assay in human keratinocytes (AID 1919969). Note: nearly all actives have a fitted effect of over 35% in size. Note: potency is the fitted concentration of half-maximal effect. A general note: A reporter such as luciferase makes a cellular process visible.
Test [3] concerns the target Gonadotropin-releasing hormone receptor (Homo sapiens) (UniProt P30968). Put plainly: Human gonadotropin-releasing hormone receptor (GnRHR) small molecule agonists, calcium flux assay in GnRHR-HEK293 cells (AID 1920063). Note: nearly all actives have a fitted effect of over 35% in size. Summed up:
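Calcium-dye fluorescence, Ex/Em=480/540, recorded every 1 sec over 3 min after compound addition to GnRHR-HEK293 cells. Cells had been seeded 18 hours earlier and dye-loaded for 1 hour at 37 C. Fifteen concentrations, triplicates.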
In general terms: Calcium flux is commonly read through the fluorescence of an indicator in the cells.

A short description of test [4]: G protein-coupled receptor (GPCR) small molecule agonists, calcium flux assay: HEK293 wild type cell line counter screen (AID 1920065). Summed up:
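Agonist mode; 18 h seeding at 37 C, 1 h dye load at 37 C; compounds pinned from DMSO, ATP as positive control; kinetic fluorescence 480/540 nm, 3 min, 1 s reads; 15 concentrations, triplicate.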

Test [5] can be described thus: p53 small molecule agonists, cell-based qHTS assay with human liver microsomes (AID 1963577).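 Note: p53 response element beta-lactamase reporter cells with liver microsomes plus NADPH.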 Summed up:
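HLM-supplemented p53RE-bla reporter assay: 16 h compound exposure at 37 C, microsomes and NADPH each 0.5 mg/mL final, read by fluorescence intensity.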
(qHTS replaces the single test concentration by a dilution series.)

The nature of test [6]: p53 small molecule agonists, cell-based qHTS assay with rat liver microsomes (AID 1963578). Summed up:
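Quantitative HTS of the Tox21 10K library: p53RE-bla cells, rat liver microsomes plus NADPH at 0.5 mg/mL final each, 16 h at 37 C, beta-lactamase fluorescence detection.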

Test [7] is described as follows: p53 small molecule agonists, cell-based qHTS assay with human liver microsomes: qHTS cell viability counter screen (AID 1963579). Note: nearly all actives have a fitted effect of over 45% in size. Note: potency is the fitted concentration of half-maximal effect. A digest of the protocol: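 Viability of p53RE-bla cells is measured as CellTiter-Glo luminescence following a 16 h, 37 C incubation with compound, liver microsomes from human donors and NADPH.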
A short description of test [8]: p53 small molecule agonists, cell-based qHTS assay with rat liver microsomes: qHTS cell viability counter screen (AID 1963580). Note: nearly all actives have a fitted effect of over 45% in size. A digest of the protocol:
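Rat liver microsome (0.5 mg/mL final) and NADPH (0.5 mg/mL final) co-incubation with compounds for 16 h at 37 C on HCT-116 p53RE-bla cells; cytotoxicity taken from intracellular ATP luminescence.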

Test [9] is described as follows: p53 small molecule agonists, cell-based qHTS assay: qHTS cell viability counter screen (AID 1963581). Note: nearly all actives have a fitted effect of over 45% in size. A digest of the protocol: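 Cytotoxicity read-out: ATP-based luminescence (CellTiter-Glo, 30 min RT) measured in the same wells as the p53 reporter assay, HCT-116 p53RE-bla cells, 16 h compound exposure at 37 C.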
Test [10] can be described thus: p53 small molecule agonists, cell-based qHTS assay (AID 1963582; active = well fitted activation curve with a large enough effect in the signal ratio in the repeat runs, not every such curve was filed as active; the % refers to the signal ratio). Summed up:
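Fluorescence intensity read-out of a beta-lactamase reporter under a p53 response element. Cells were exposed to DMSO-dissolved compounds for 16 h at 37 C, then developed with FRET substrate for 2 h at RT.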

Test [11] deals with 5-hydroxytryptamine receptor 2A (Homo sapiens) (UniProt P28223). Put plainly: 5-hydroxytryptamine receptor 2A (HTR2A) small molecule agonists, cell-based qHTS assay (AID 1963587). Note: nearly all actives have a fitted effect of over 30% in size. A digest of the protocol:
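Kinetic calcium-flux fluorescence (2 min, 1 sec intervals) after compound addition in agonist mode. HTR2A-CHO cells were cultured 18 h, then dye-loaded 1 h at 37 C.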

For test [12], the target named is Muscarinic acetylcholine receptor M1 (Homo sapiens) (UniProt P11229). Put plainly: Cholinergic receptor muscarinic 1 (CHRM1) small molecule antagonists, cell-based qHTS assay (AID 1963588). Note: nearly all actives have a fitted effect of over 40% in size. A digest of the protocol: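 Compounds were tested at 15 concentrations in three independent runs. Dye-loaded CHRM1-CHO cells were exposed 5 min at room temperature before stimulation by acetylcholine added at 50nM. Intracellular calcium was read kinetically on FDSS for 3 min.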
Chain of Muscarinic acetylcholine receptor M1 (Homo sapiens) (P11229 whole entry, looked up): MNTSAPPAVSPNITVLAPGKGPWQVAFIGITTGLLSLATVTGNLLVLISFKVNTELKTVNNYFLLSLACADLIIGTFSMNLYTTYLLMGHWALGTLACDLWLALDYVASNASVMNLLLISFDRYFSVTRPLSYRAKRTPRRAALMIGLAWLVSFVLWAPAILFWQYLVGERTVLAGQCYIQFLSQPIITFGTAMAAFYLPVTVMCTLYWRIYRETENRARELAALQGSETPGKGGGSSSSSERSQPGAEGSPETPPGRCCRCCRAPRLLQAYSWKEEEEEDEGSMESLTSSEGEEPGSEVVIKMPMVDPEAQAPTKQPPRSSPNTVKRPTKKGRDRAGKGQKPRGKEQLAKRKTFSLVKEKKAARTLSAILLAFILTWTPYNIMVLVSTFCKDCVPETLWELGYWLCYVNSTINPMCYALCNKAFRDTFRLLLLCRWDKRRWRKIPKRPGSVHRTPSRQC

The target is the same in test [13]. Put plainly: Cholinergic receptor muscarinic 1 (CHRM1) small molecule agonists, cell-based qHTS assay (AID 1963589). Note: nearly all actives have a fitted effect of over 35% in size. Summed up: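 Calcium flux read-out: kinetic fluorescence at 1 sec intervals after pin-tool compound addition to dye-loaded CHRM1-CHO cells (human M1). Agonist mode; 15 concentrations tested in triplicate independent runs.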
Test [14] is described as follows: cAMP Responsive Elements (CRE) small molecule agonists, cell-based qHTS assay (AID 1963590). A digest of the protocol: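 Beta-lactamase reporter readout: LiveBLAzer B/G FRET substrate, 2 h at room temperature, added after 3 h compound treatment of CRE-bla HEK 293T cells at 37 C/5% CO2.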
The target of test [15] is Beta-2 adrenergic receptor (Homo sapiens) (UniProt P07550). Put plainly: Adrenergic beta2 receptor (ADRB2) small molecule antagonists, cell-based qHTS assay (AID 1963592). Note: series mostly up to about 92 µM; nearly all actives have a fitted effect of over 50% in size. Summed up:
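Assay format: CHO-ADRB2 cells, 18-20hr seeding at 37C/5% CO2, then compound plus 1nM isoproterenol agonist mix for 0.5hr RT. Homogeneous time-resolved fluorescence cAMP detection after 1hr, expressed as 665/615 nm ratio.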

Test [16] concerns the target D(2) dopamine receptor (Homo sapiens) (UniProt P14416). Put plainly: Dopamine D2 receptor (DRD2) small molecule agonists, cell-based qHTS assay (AID 1963594). Note: nearly all actives have a fitted effect of over 35% in size. Note: potency is the fitted concentration of half-maximal effect. Summed up:
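cAMP accumulation in DRD2-HEK293 cells measured by HTRF after 1 h detection; compounds added 10 min before NKH477 (200nM […]) forskolin-analogue stimulation, 30 min at room temperature, with Ro20-1724 present at 0.1 mM final.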

Test [17] shares this target. Put plainly: Dopamine D2 receptor (DRD2) small molecule antagonists, cell-based qHTS assay (AID 1963595; active = well fitted inhibition curve with a large enough effect in the signal ratio in the repeat runs, with a control signal flat; the % refers to the signal ratio). A digest of the protocol:
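DRD2-HEK293; 0.1 mM Ro20-1724; cpd 10 min RT; NKH477 200 nM + quinpirole 12 nM, 30 min RT; HTRF cAMP (cAMP-d2/anti-cAMP cryptate), 665/620 nm ratio after 1 h.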

The nature of test [18]: cAMP Responsive Elements (CRE) small molecule antagonists, cell-based qHTS assay (AID 1963591; active = well fitted inhibition curve with a large enough effect in the signal ratio in the repeat runs, not every such curve was filed as active; the % refers to the signal ratio). A digest of the protocol:
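HEK293T CRE-bla; 18 h preincubation; compound pin-transfer; NKH477 0.25 uM final, 3 h, 37 C; LiveBLAzer FRET substrate 2 h RT.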

The target of test [19] is 5-hydroxytryptamine receptor 2A (Homo sapiens) (UniProt P28223). Put plainly: 5-hydroxytryptamine receptor 2A (HTR2A) small molecule antagonists, cell-based qHTS assay (AID 1963586). Note: nearly all actives have a fitted effect of over 45% in size. Summed up:
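CHO cells stably expressing human HTR2A were plated for 18 h at 37 C, then loaded with calcium dye for 1 h. Compounds were preincubated 5 min at room temperature before DOI (4 nM solution) was added. Kinetic fluorescence was read for 3 min.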

Records with an inconclusive call do not appear. Calls of active or inactive are those of the source. Unless noted, calls come from the whole dose curve.

Chain of Beta-2 adrenergic receptor (Homo sapiens) (P07550 whole entry, looked up): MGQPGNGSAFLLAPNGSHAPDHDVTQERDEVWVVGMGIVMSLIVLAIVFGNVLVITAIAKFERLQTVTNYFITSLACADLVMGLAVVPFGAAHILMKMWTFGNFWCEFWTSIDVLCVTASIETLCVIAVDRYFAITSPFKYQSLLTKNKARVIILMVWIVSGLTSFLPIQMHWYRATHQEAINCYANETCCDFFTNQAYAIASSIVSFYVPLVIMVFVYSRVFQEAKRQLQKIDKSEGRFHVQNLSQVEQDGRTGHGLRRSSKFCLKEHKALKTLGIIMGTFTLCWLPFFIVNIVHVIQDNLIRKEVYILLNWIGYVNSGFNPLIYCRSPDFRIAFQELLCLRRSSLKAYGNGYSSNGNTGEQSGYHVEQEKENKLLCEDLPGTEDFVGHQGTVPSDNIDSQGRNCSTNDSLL
Chain of 5-hydroxytryptamine receptor 2A (Homo sapiens) (P28223 whole entry, looked up): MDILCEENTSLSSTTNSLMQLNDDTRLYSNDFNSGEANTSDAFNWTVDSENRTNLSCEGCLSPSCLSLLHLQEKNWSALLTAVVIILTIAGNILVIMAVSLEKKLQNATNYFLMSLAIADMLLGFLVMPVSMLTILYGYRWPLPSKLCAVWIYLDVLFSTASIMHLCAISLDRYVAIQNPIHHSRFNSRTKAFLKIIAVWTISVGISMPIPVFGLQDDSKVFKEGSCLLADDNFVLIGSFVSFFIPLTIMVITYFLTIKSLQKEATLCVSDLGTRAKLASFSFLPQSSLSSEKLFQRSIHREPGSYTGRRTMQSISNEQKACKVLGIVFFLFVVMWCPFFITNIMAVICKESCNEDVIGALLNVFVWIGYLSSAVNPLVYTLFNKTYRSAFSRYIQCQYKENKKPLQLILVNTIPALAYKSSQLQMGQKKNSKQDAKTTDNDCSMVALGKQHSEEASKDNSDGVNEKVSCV
Chain of D(2) dopamine receptor (Homo sapiens) (P14416 whole entry, looked up): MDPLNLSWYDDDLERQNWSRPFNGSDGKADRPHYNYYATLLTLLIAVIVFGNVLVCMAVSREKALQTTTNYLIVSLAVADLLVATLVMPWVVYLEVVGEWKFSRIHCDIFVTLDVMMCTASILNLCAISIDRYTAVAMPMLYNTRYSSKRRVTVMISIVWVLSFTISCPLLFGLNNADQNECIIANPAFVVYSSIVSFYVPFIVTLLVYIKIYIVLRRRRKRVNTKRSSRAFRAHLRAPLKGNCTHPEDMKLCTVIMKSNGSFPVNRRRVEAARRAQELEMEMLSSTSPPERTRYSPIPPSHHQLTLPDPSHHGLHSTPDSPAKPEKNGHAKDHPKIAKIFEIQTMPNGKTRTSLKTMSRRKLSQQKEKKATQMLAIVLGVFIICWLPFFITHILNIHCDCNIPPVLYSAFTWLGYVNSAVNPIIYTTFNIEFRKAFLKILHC
Chain of Gonadotropin-releasing hormone receptor (Homo sapiens) (P30968 whole entry, looked up): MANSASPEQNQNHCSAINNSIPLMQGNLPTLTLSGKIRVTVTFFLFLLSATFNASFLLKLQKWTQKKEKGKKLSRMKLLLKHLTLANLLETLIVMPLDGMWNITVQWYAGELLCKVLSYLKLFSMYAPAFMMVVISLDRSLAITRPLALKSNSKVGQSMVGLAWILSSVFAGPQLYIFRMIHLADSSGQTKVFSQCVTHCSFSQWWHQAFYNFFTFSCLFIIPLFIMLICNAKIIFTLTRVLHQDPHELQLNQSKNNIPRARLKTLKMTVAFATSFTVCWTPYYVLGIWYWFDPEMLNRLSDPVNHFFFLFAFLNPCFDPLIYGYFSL

Turning to `O=C(OCCN1CCOCC1)c1cccnc1Nc1cccc(C(F)(F)F)c1`, the Potency entry in [1], in [2], in [3], in [5], in test [6] and in [7] was “inactive” throughout. Moreover, the Potency result in [8], in test [9], in test [10], in [11], in test [12] and in test [13] was “inactive” in each case. Moreover, the Potency entry in test [14], in test [15], in test [16] and in [17] was “inactive” throughout. Moreover, in test [4], the outcome was inactive.

Regarding `Cc1cc(-n2nc3ccc(Cl)cc3n2)c(O)c(C(C)(C)C)c1`, the Potency entry in test [1], in [2], in test [3], in test [5], in test [6] and in [7] was “inactive” in each case. In addition, the Potency result in test [8], in [9], in test [10], in test [11], in test [12] and in test [13] was “inactive” throughout. Besides, the Potency result in test [14], in [18], in test [15], in test [16] and in test [17] was “inactive” each time. For the same compound, the result in test [4] was inactive.

In the case of `CCCNC(C)C(=O)Nc1ccccc1C` (configuration not stated), the Potency entry in test [1], in test [2], in [3], in test [5], in [6] and in [7] was “inactive” each time. Besides, the Potency entry in test [8], in test [9], in test [10], in test [18], in [15] and in [17] was “inactive” throughout. In test [4], the result was inactive. Also, in [16], the Potency was 14.4 µM (active).

`S=c1[nH][nH]c(=S)s1`: the Potency entry in [1], in test [2], in test [3], in test [5], in [6] and in [7] was “inactive” each time. The Potency result in [8], in test [9], in test [10], in test [11], in test [12] and in [14] was “inactive” each time. In addition, the Potency entry in [15] is “inactive”. Also, in test [4], the result was inactive.

In the case of `CS(=O)(=O)c1ccc(-c2cn3ccccc3n2)cc1`, the Potency result in [1], in test [3], in test [5], in test [6], in test [8] and in [9] was “inactive” in each case. Besides, the Potency result in [10], in test [19], in [11], in test [13], in test [14] and in [18] was “inactive” in each case. Also, the Potency result in test [15], in test [16] and in test [17] was “inactive” throughout. The Potency was 33.5 µM (active) in test [2] and 17.8 µM (active) in test [7]. The result in test [4] was inactive.

For the compound `COc1cccc(O)c1`, the Potency result in [1], in test [2], in test [3], in [5], in [6] and in test [7] was “inactive” throughout. In addition, the Potency entry in test [8], in test [9], in test [10], in test [19], in test [14] and in [18] was “inactive” each time. In addition, the Potency result in test [15] and in [17] was “inactive” each time. For the same compound, the outcome in test [4] was inactive.

`Nc1ccc(C(=O)O)c(O)c1`: the Potency result in test [1], in test [2], in test [3], in [5], in [6] and in test [7] was “inactive” each time. Moreover, the Potency result in [8], in test [9], in test [10], in test [14], in test [18] and in test [15] was “inactive” in each case. For the same compound, in test [16], the Potency result was “inactive”. The result in [4] was inactive.

Turning to `CCCN1C[C@H](CSC)C[C@@H]2c3cccc4[nH]cc(c34)C[C@H]21`, the Potency result in test [1], in test [2], in [3], in test [5], in test [6] and in [7] was “inactive” in each case. In addition, the Potency result in test [8], in [9], in [10], in [15] and in [17] was “inactive” in each case. In addition, the result in test [4] was inactive.
